# A number with no mark means an inactive call. Results filed as inconclusive are left out. A call without a number means that no potency is given here. The source made the active and inactive calls. Calls come from the whole dose curve; as a rule, active = well fitted curve in the direction sought with a large enough effect; inconclusive = small, poorly fitted or top-dose-only effect, or another doubt; inactive = no such curve, though single readings can be large; an effect the other way counts as inactive or inconclusive.
# Legend:
# [1] = qHTS Assay for Identifying Gametocytocidal Compounds (AID 743244); note: potency is the fitted concentration of half-maximal effect;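 for max response: actives lower the fluorescent signal which means gametocytes are killed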; conditions: P. falciparum 3D7 stage III-V gametocytes, alamarBlue, 72 h; max response: hits give low values
# Method in brief: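 A resazurin-based viability read-out was applied to mature P. falciparum gametocytes: 72 h compound treatment, then 24 h dye incubation, with falling fluorescence signalling gametocytocidal effect.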
# [2] = qHTS assay for cell viability of the p53RE-bla HCT-116 cell line (AID 743292); note: nearly all actives have a fitted effect of over 55% in size; note: potency is the fitted concentration of half-maximal effect
# Method in brief: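 Intracellular ATP of p53RE-bla HCT-116 cells measured by luciferase luminescence following 16 h compound incubation at 37 C; DMSO-only wells served as vehicle controls.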
# [3] = qHTS assay to identify small molecule inhibitors of chordoma cells - UCH-1 (AID 1259355); note: nearly all actives have a fitted effect of over 55% in size
# Method in brief: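 Luminescent ATP read-out (CellTiter-Glo, 30min at room temperature) measured viability of UCH-1 cells exposed for 48hr to test drugs at 15 concentrations, co-dosed with a five-agent combination of auranofin, camptothecin, doxorubicin, rubitecan and topotecan.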
# [4] = qHTS assay to identify small molecule inhibitors of chordoma cells - UCH-2 (AID 1259356); note: series mostly up to about 46 µM
# [5] = P-glycoprotein substrates identified in KB-8-5-11 adenocarcinoma cell line, qHTS therapeutic library screen (AID 1346987); note: nearly all actives have a fitted effect of over 65% in size; note: potency is the fitted concentration of half-maximal effect; for activity change, negative = cytotoxicity: series mostly up to about 44 µM
# Method in brief: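 KB-8-5-11: colchicine-selected sub-line of KB-3-1 over-expressing P-gp; assay medium lacked colchicine. 72 h drug exposure at 37 degree C, CellTiter-Glo.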
# [6] = target: Hexokinase-4 (Homo sapiens) + Glucokinase regulatory protein (Homo sapiens) (UniProt P35557+Q14397); assay: qHTS assay for inhibitors of recombinant human GCK-GKRP interaction: HTRF assay (AID 743207)
# Method in brief: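 After 60 min equilibration at room temperature with anti-FLAG XL665 and anti-GST antibodies, FRET ratio (665/615 nm, excitation 320 nm) was read. Proteins: GST-GCK and FLAG-GKRP, each 5 nM, plus 2 uM S6P, pH 7.1 buffer; GCK-free wells define minimum signal.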
# [7] = P-glycoprotein substrates identified in KB-3-1 adenocarcinoma cell line, qHTS therapeutic library screen (AID 1346986); note: nearly all actives have a fitted effect of over 60% in size
# Method in brief: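 KB-3-1 parental cells and P-gp-overexpressing KB-8-5-11 (colchicine omitted during assay) plated at 500 cells/well, dosed in dose-response, incubated 72 h at 37 degree C. CellTiter-Glo luminescence read; KB-8-5-11 also tested with tariquidar.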
# Sequence of Hexokinase-4 (Homo sapiens) + Glucokinase regulatory protein (Homo sapiens) (P35557 whole entry, looked up): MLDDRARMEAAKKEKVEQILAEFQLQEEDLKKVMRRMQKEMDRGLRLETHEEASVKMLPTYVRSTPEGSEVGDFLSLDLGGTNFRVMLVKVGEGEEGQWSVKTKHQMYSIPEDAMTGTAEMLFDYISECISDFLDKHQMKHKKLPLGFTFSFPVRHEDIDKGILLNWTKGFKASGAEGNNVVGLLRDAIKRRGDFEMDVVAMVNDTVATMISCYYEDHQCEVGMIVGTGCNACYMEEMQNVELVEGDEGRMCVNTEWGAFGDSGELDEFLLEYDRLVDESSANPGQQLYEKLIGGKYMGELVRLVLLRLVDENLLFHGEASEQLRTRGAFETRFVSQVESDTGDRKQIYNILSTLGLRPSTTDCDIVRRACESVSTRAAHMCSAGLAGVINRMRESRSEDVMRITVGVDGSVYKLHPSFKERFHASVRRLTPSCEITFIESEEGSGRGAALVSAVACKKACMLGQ
# Sequence of Hexokinase-4 (Homo sapiens) + Glucokinase regulatory protein (Homo sapiens) (Q14397 whole entry, looked up): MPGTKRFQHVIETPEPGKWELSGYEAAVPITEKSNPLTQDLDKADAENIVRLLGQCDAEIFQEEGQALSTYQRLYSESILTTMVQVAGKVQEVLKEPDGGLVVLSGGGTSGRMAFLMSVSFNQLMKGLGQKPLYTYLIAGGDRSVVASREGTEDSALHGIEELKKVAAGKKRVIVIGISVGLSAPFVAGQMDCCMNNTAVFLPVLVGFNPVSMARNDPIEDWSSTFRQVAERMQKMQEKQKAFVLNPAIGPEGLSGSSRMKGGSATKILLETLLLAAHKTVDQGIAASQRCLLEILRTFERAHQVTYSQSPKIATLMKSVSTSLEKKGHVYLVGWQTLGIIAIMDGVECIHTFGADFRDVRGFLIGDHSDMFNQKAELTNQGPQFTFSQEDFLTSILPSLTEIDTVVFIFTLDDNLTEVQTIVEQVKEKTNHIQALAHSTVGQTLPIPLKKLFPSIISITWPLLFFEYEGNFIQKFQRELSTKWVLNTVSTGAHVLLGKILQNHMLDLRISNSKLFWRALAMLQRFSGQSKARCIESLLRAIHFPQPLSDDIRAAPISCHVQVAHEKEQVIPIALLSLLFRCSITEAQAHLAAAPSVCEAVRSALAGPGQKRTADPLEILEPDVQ
compound,measurement,setting,value
[O]=[Cd],max response,[1],2.29%
same,Potency,[2],inactive
same,Potency,[3],inactive
same,Potency,[4],inactive
same,Potency,[5],inactive
O=c1c2ccccc2[se]n1-c1ccccc1,outcome,[6],inactive
same,Potency,[3],inactive
same,Potency,[4],inactive
ClC(Cl)(Cl)Cl,Potency,[2],inactive
same,Potency,[3],inactive
same,Potency,[4],inactive
same,Potency,[5],inactive
CC(C)CCON=O,max response,[1],-1.81%
same,Potency,[2],inactive
same,Potency,[3],inactive
same,Potency,[4],inactive
same,Potency,[5],inactive
C=CC[C@]1(O)CC[C@H]2[C@@H]3CCC4=CCCC[C@@H]4[C@H]3CC[C@@]21C,max response,[1],15.3%
same,Potency,[4],inactive
COCC(C)N(C(=O)CCl)c1c(C)csc1C (stereo unspecified),max response,[1],-1.03%
same,Potency,[2],inactive
same,Potency,[4],inactive
same,Potency,[5],inactive
COC1CC(=O)C23C(=O)NC(CC(C)C)C2C(C)=C(C)C(OO)C3/C=C(\C)CCC(O)C1O (stereo unspecified),Potency,[7],inactive
same,Potency,[5],inactive
COc1cc(C(=O)O[C@H]2[C@@H]3C=CO[C@@H](O[C@@H]4O[C@H](CO)[C@@H](O)[C@H](O)[C@H]4O)[C@@H]3[C@@]3(CO)O[C@@H]23)ccc1O,Potency,[7],inactive
same,Potency,[5],inactive
CCCCCOc1cc2c(cc1-c1cc(/C=C/C(=O)O)ccc1O)C(C)(C)CCC2(C)C,Potency,[7],inactive
Cn1ncnc1COc1nn2c(-c3c(F)cccc3F)nnc2cc1C1CCC1,Potency,[7],inactive
same,Potency,[5],inactive
O=c1[nH]c(=O)n(Cl)c(=O)n1Cl,max response,[1],6.71%
same,Potency,[2],inactive
same,Potency,[4],inactive
same,Potency,[5],inactive
C[C@]12C[C@H]3S[C@H]3C[C@@H]1CC[C@@H]1[C@@H]2CC[C@]2(C)[C@@H](O)CC[C@@H]12,max response,[1],1.49%
same,Potency,[4],inactive
C/C=C(\C)C(=O)OC1CC2C(CC=C3CC(OC4CC(OC)C(OC5CC(OC)C(OC6OC(C)C(OC7OC(CO)C(O)C(O)C7O)C(OC)C6O)C(C)O5)C(C)O4)CCC32C)C2(O)CCC(C(C)=O)C12C (stereo unspecified),outcome,[7],inactive [at 9.29 µM]
same,"activity change, negative = cytotoxicity",[5],9.6% [at 9.29 µM]
CC(=O)OC12C(O)C(C)C3(O)C4C=C(C)C(=O)C4CC(CO)=CC3C1C2(C)C (stereo unspecified),Potency,[7],inactive
same,Potency,[5],inactive
CCN1CC2(COC)C3[C@@H](OC)C4C1C3(C1C[C@]3(O)[C@H](OC(=O)c5ccccc5)C1[C@]4(OC(C)=O)[C@@H](O)[C@@H]3OC)[C@H](OC)C[C@H]2O (stereo partly specified),Potency,[7],inactive
same,Potency,[5],inactive
O=[N+]([O-])c1ccc(F)c([N+](=O)[O-])c1,max response,[1],6.65%
same,Potency,[2],inactive
same,Potency,[4],inactive
CCN1C[C@]2(COC(=O)c3ccccc3N3C(=O)C[C@H](C)C3=O)CC[C@H](OC)[C@@]34[C@@H]5C[C@H]6[C@H](OC)[C@@H]5[C@](O)(C[C@@H]6OC)[C@](O)([C@@H](OC)[C@H]23)[C@@H]14,Potency,[7],inactive
same,Potency,[5],inactive
Cc1c(Cl)cccc1S(=O)(=O)Nc1nc(CC(=O)N2CCN(C)CC2)cs1,Potency,[7],inactive
same,Potency,[5],inactive
O=[N+]([O-])C(Br)(CO)CO,Potency,[2],inactive
same,Potency,[4],inactive
same,Potency,[5],inactive
C=C[C@H]1[C@H](O[C@@H]2O[C@H](CO)[C@@H](O)[C@H](O)[C@H]2O)OC=C2C(=O)OCC[C@H]21,Potency,[7],inactive
same,Potency,[5],inactive
COc1cc(CCNCc2ccccc2O)c(OC)cc1C#N,Potency,[7],inactive
CC(=O)[C@H]1CC[C@H]2[C@@H]3CC[C@@H]4C[C@H](O)CC[C@]4(C)[C@H]3CC[C@]12C,max response,[1],-3.94%
same,Potency,[4],inactive
O=C(NCNC(=O)NC1C(=O)NC(=O)N1CO)NC1C(=O)NC(=O)N1CO (stereo unspecified),max response,[1],20.5%
same,Potency,[2],inactive
same,Potency,[4],inactive
same,Potency,[5],inactive
C=C(C)[C@H]1O[C@H]2CC[C@@]3(C)[C@@](O)(CC[C@H]4[C@@H]5OC(C)(C)[C@H]6C[C@@H]7C(=C)Cc8c(Cl)cc9[nH]c(c5c9c8[C@@]76O)[C@@]43C)[C@]23O[C@@H]3[C@H]1O,Potency,[7],inactive
same,Potency,[5],inactive
CCN(CC)CCO[C@H]1CC[C@@]2(C)C(=CC[C@@H]3[C@@H]2CC[C@]2(C)C(=O)CC[C@@H]32)C1,max response,[1],-4.56%
same,Potency,[4],inactive
COc1c(C(C)C)cc2c(c1O)[C@@]1(C(=O)O)CCCC(C)(C)C1CC2 (stereo partly specified),Potency,[7],inactive
same,Potency,[5],inactive
O=[N+]([O-])c1cc(I)c(O)c(I)c1,max response,[1],0.0812%
same,Potency,[4],inactive
ClC1C(Cl)C(Cl)C(Cl)C(Cl)C1Cl (stereo unspecified),max response,[1],4.65%
same,Potency,[2],inactive
same,Potency,[4],inactive
same,Potency,[5],inactive
[Cl-].[Cl-].[Hg+2],Potency,[2],inactive
same,Potency,[4],inactive
same,Potency,[5],3.66 µM (active)
O=CC=O,Potency,[2],inactive
same,Potency,[4],inactive
same,Potency,[5],inactive
C#CCN1CC(=O)N(COC(=O)C2C(C=C(C)C)C2(C)C)C1=O (stereo unspecified),max response,[1],21.2%
same,Potency,[2],inactive
same,Potency,[4],inactive
Clc1ccccc1Cl,max response,[1],10.6%
same,Potency,[2],inactive
same,Potency,[4],inactive
same,Potency,[5],inactive
CC(N)Cc1c[nH]c2ccccc12 (stereo unspecified),Potency,[7],inactive
same,Potency,[5],inactive
CC(C)(C)c1cc(C(C)(C)C)c2c(c1)C(O)(C(F)(F)F)C(=O)O2 (stereo unspecified),Potency,[7],inactive
same,Potency,[5],inactive
Oc1cc(Cl)c(Cl)cc1Cl,max response,[1],4.45%
same,Potency,[2],inactive
same,Potency,[4],inactive
same,Potency,[5],inactive
O=C1CCO1,Potency,[2],inactive
same,Potency,[4],inactive
same,Potency,[5],inactive
O=C1C=C2C=C[C@@H]3C[C@@]2(O1)[C@H]1CCCCN31,Potency,[1],7.08 µM (active)
same,Potency,[4],inactive
C[C@H]1CC[C@@H]2[C@@H](C)[C@H]3[C@H](C[C@H]4[C@@H]5CC=C6CC(O[C@@H]7O[C@H](CO)[C@H](O)[C@H](O[C@@H]8O[C@H](CO)[C@@H](O)[C@H](O)[C@H]8O)[C@H]7O[C@H]7O[C@@H](C)[C@H](O)[C@@H](O)[C@H]7O)CC[C@]6(C)[C@H]5CC[C@]34C)N2C1 (stereo partly specified),max response,[1],-0.257%
same,Potency,[2],70.8 µM (active)
same,Potency,[4],inactive
CC1=CC2/C=C(\C)CCC(O)C3OC(C)(C)OC3CC(=O)OC23C(=O)NC(CC(C)C)C3C1C (stereo unspecified),Potency,[7],inactive
same,Potency,[5],inactive
O=C(O)C(Cl)(Cl)Cl,Potency,[2],inactive
same,Potency,[4],inactive
same,Potency,[5],inactive
C[C@H]1CCC[C@H](O)CCCCCc2cc(O)cc(O)c2C(=O)O1,max response,[1],5.29%
same,Potency,[2],inactive
same,Potency,[4],inactive
same,Potency,[5],14.6 µM (active)

# Source: PubChem BioAssay (NCATS)
